Laboratory results as given in paper PMC12136788.
Numbering of substitutions follows the chain as printed. The full ranking holds about 24,000 sequences; the median of “enrichment r” is about 0.99, and the highest 2% start at about 3.7. What follows is part of a selection rich in the highest values, with near analogues and random picks from the rest.

T1: UNK ZnF1-3 (human, UniProt Q9C0B0 31-174)
T1 sequence: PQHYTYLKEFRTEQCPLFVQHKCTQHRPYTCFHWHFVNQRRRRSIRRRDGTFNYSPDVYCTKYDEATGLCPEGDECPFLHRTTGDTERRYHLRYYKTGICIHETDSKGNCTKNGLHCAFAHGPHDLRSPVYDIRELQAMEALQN

B1: chr16:18799448:18799449:-_ENSG00000134419_ENST00000563390|perfect_dup|FALSE|FALSE (ssRNA)
RNA: GGGAGUUCUACAGUCCGACGAUCCCUUCCUGUGAGGUUCACAACAAUCUUCCCAGCUCUGUGAUCAUCAAUGAUCUCAAAUUCACCAAUGUAUCCGUGCUUCAUCAUCACGGUUAAGAACCGAACGAUGACUUUAGAACAUGGCAACAGAGGAUUGAGCAUCA
B2: 99623494_99624154_931_CDS_ENSMUSG00000067567_ENSMUST00000087916|mouse|control|control (ssRNA)
RNA: GGGAGUUCUACAGUCCGACGAUCCUGAAUGGGCACAUUGACACUGUAGUACCGUCCUUUCCCCAGGCCAACAUCAGACAUGUCACCUGUUCCUGGGAAAAAUCCUGGGGAGAACUUGUGCAGGGACACAGUCAUAACCUUCGACAACAGAGGAUUGAGCAUCA
B3: chr1:172123744:172123745:-_ENSMUSG00000026667_ENSMUST00000150821|mus_hu|motif|central (ssRNA)
RNA: GGGAGUUCUACAGUCCGACGAUCAAACGCAUUGUUCACACUUUUUAGGAAUAUAGGAAAGUGGAAAAUAAAAGUUCUUUGCGGUUCAGCAGGAAAGAGUUUAAAAGACUUGAAUGGAAAUCAGAAAUUUAGGGAUUUGAGAAACAACAGAGGAUUGAGCAUCA
B4: chr2:183789671:183789672:-_ENSG00000061676_ENST00000360982|hu_hu|FALSE|FALSE (ssRNA)
RNA: GGGAGUUCUACAGUCCGACGAUCUGGCAGGUACACUUGAAUUUCAAAAAUUUAAAACAUAUAUAAAAAGUGGUUAGGGACUAACAUUUGUAUCAACAGUUGAUAAAUGUCUAAGAUUGUUUAUUAUACAGCAGGGUACAAUGGCAACAGAGGAUUGAGCAUCA
B5: chr2:183789671:183789672:-_ENSG00000061676_ENST00000360982|hu_hu|motif|central (ssRNA)
RNA: B4 RNA with U81G, A82G
B6: chr9:14812383:14812384:-_ENSMUSG00000031934_ENSMUST00000164273|mus_mus|mus_mus_mus_hu_True|68_88 (ssRNA)
RNA: GGGAGUUCUACAGUCCGACGAUCAUAGCCCAGGUAGAUACACGCUAACAGUAUAACGAUGAGUGUCACCAGCCGGCAGCUAAUGUACUUGAUGAUUAAAUUAUUAGAAUUUUUCUUUGUCUUCAAGUACUGCUCCACAAUUGGCAACAGAGGAUUGAGCAUCA
B7: 37607701_37614754_715_CDS_ENSG00000102710_ENST00000475892|human|control|control (ssRNA)
RNA: GGGAGUUCUACAGUCCGACGAUCGCUCUCAAGCAAAAGUUUGUCUUCCUGGGUCCAUUUGUGGUUAUCACUUGUUAUUGAAUGUACAUCACAAAUUAAAGUCUGCAUUGUUGGACGUAAGAGAAUGUGCCGACUUUGGUAACCCAACAGAGGAUUGAGCAUCA
B8: chr3:102833055:102833056:+_ENSMUSG00000068823_ENSMUST00000029446|mus_mus|FALSE|FALSE (ssRNA)
RNA: GGGAGUUCUACAGUCCGACGAUCUCAGUAGUAUUUGCUGACUCUUCUUUUUUCAGCACAAGUUCCAAAGGAUGAAAGUUGCUAGUAUUUAAAAAAAGAAAAAAAAAAGAAAAAGAAAAAAAGAAAAAAAAAAGGAGAGCGAGACAACAGAGGAUUGAGCAUCA
B9: 142051865_142054343_4063_CDS_ENSG00000114127_ENST00000264951|human|control|control (ssRNA)
RNA: GGGAGUUCUACAGUCCGACGAUCUGACUGUACUUCAUUUUCUUUGGAGAUAUUCAAAGAUGCUAAAAAGUUCUCAAUUCCAGAGUUAGGCUGCUUAUUGGACAUUUUUUGGGACCAACACUCAGCUUUAGGACUCUUACACUCCAACAGAGGAUUGAGCAUCA
B10: chr3:102833055:102833056:+_ENSMUSG00000068823_ENSMUST00000029446|mus_mus|motif|central (ssRNA)
RNA: B8 RNA with U82G, A83G
B11: chr19:42259214:42259215:+_ENSMUSG00000018820_ENSMUST00000165783|mus_mus|FALSE|FALSE (ssRNA)
RNA: GGGAGUUCUACAGUCCGACGAUCGCUAUAGUGACUGCUGCAGACUCAGAGACACUAGGAAAGUUGCAAGUGUAUAUUUUCUAUCUAAAUUUCUAACUAAAAUUUGCCCUGUUUUAUUCACUGGCCCAAAGGAUUCUUUUUUAACAACAGAGGAUUGAGCAUCA
B12: chr11:44378942:44378943:+_ENSMUSG00000019189_ENSMUST00000019333|mus_mus|motif|central (ssRNA)
RNA: GGGAGUUCUACAGUCCGACGAUCUUUAAAUUUAUUAAGACAUUCAGCUAUGUCUGUCAGUCUACAUCCAAAUUUGCGGCGGAAAACAAAGGAAAACCACACCCCACAGUAGGAAUACCAAGUCUGAAAUACACUUUUUUUUGACAACAGAGGAUUGAGCAUCA
B13: chr8:93522421:93522422:+_ENSMUSG00000056608_ENSMUST00000048665|mus_hu|FALSE|FALSE (ssRNA)
RNA: GGGAGUUCUACAGUCCGACGAUCAGACUGGAUCAUUGCUUGAAGAUGAAAAUCAGAAGCAGCUGGAUUGUAAGUAUCUCUAAAUUCUCCAAGUAUUUUCUCCUCAGCACCUUUUAUAAGAUAUGGAUGAUUACAACAUUUCCUCAACAGAGGAUUGAGCAUCA
B14: chr8:117878989:117878990:-_ENSG00000164754_ENST00000297338|hu_hu|hu_hu_hu_mus_True|8_8 (ssRNA)
RNA: GGGAGUUCUACAGUCCGACGAUCCCAGAGGCCCUCGUUUACUGAGGACAAAAUGUGCGUAGAACAUUUUUCUUAUUUGCUAUGAAAUAAGAAGAAACCUGGAUCUCGGCGGGGAGCCGGGAGGGGUUGGGUGGCCCGGGAGGGCAACAGAGGAUUGAGCAUCA

target: T1, UNK ZnF1-3; assay: nsRBNS (natural sequence RNA bind-n-seq); RBNS binding buffer (assumed for nsRBNS): 25 mM Tris pH 7.5, 150 mM KCl, 3 mM MgCl2, 0.01% Triton X-100, 500 ug/ml BSA, 20 U/ml SUPERase-In, 4 C; UNK is unkempt and MSI1 is Musashi-1; names of the RNAs are library labels; protein concentration not given here; high values mean tight binding

Row | Binder | binding signal [enrichment R]
1 | B1 | 0.793
2 | B2 | 0.68
3 | B3 | 3.57
4 | B4 | 4.06
5 | B5 | 6.64
6 | B6 | 1.31
7 | B7 | 0.803
8 | B8 | 5.11
9 | B9 | 0.644
10 | B10 | 8.15
11 | B11 | 1.32
12 | B12 | 1.46
13 | B13 | 1.27
14 | B14 | 1.2
